Data as given in PubChem BioAssay (NCATS).
Results filed as inconclusive are left out. Active and inactive are the calls of the source. Unless noted, calls come from the whole dose curve; as a rule, active = well fitted curve in the direction sought with a large enough effect; inconclusive = small, poorly fitted or top-dose-only effect, or another doubt; inactive = no such curve, though single readings can be large; an effect the other way counts as inactive or inconclusive.

Assays:
[1] = qHTS Assay for Identification of Small Molecule Antagonists for NFkB Signaling Pathway (AID 895; active = well fitted inhibition curve with a large enough effect in the signal ratio, with a control signal flat, not every such curve was filed as active; the % refers to the signal ratio; note: potency is the fitted concentration of half-maximal effect)
Method in brief: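 NFkB-bla ME-180 cervical carcinoma cells with beta-lactamase reporter under NFkB response element; compounds added, then TNF alpha at 10 pM final (EC50), 5 h at 37 C. LiveBLAzer substrate 2 h, room temperature; emission 460/530 nm at 405 nm excitation.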

[2] = qHTS Assay for Identification of Small Molecule Agonists for Thrombopoietin (TPO) Signaling Pathway (AID 917); note: potency is the fitted concentration of half-maximal effect
Method in brief: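 Luciferase reporter (Glycoprotein IIb promoter) in IL-3-deprived Ba/F3 cells carrying human TPO receptor; compounds co-added with 26 pM TPO, incubated 24 h, 37 C. Steadylite luminescence measured after 10 min.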

[3] = target: Muscarinic acetylcholine receptor M1 (Rattus norvegicus) (UniProt P08482); experiment: qHTS Assay for Antagonists of Acetylcholine Muscarinic M1 Receptor: Kinetic Measurement of Intracellular Calcium Response (AID 943);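 note: Fluo-4 calcium signal as peak divided by basal fluorescence over 4 min; series mostly up to about 35 µM; nearly all actives have a fitted effect of over 75% in size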
Muscarinic acetylcholine receptor M1 (Rattus norvegicus), sequence (P08482 whole entry, looked up): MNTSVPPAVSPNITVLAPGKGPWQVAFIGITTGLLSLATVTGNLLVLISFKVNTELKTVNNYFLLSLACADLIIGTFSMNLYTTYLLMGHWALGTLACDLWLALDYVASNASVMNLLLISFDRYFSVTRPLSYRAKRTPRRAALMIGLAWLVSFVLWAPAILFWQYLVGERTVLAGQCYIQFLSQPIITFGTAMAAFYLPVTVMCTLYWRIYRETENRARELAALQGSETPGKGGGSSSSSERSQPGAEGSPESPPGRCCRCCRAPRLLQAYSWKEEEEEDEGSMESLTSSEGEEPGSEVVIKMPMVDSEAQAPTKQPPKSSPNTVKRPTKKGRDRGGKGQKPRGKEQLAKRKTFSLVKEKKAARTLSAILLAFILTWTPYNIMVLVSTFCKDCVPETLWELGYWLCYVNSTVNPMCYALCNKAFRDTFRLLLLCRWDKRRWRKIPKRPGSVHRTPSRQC
Method in brief: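 Read-out: peak over basal Fluo-4 fluorescence, kinetic at 1 Hz for 4 min after EC80 carbachol (100 nM final). Rat M1-CHO cells, dye loaded 1 h at 37C, compound added 10 min before agonist.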

[4] = target: Muscarinic acetylcholine receptor M1 (Rattus norvegicus) (UniProt P08482); experiment: qHTS Assay for Antagonists of Acetylcholine Muscarinic M1 Receptor: Measurement of IP-One Response (AID 944); note: nearly all actives have a fitted effect of over 75% in size
Method in brief: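 Read-out: HTRF competition between d2-IP1 and Eu-cryptate anti-IP1 antibody, emission 620 and 665 nm. Stimulus was carbachol, EC80 (200 nM), for 30 min in M1-CHO cells (rat receptor), after 10 min compound pre-treatment.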

[5] = target: Pyruvate kinase (Leishmania mexicana) (UniProt Q27686); experiment: qHTS Validation Assay for Inhibitors of Leishmania Mexicana Pyruvate Kinase (AID 945);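 note: 0% = DMSO only neutral control wells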
Pyruvate kinase (Leishmania mexicana), sequence (Q27686 2-499 E452W): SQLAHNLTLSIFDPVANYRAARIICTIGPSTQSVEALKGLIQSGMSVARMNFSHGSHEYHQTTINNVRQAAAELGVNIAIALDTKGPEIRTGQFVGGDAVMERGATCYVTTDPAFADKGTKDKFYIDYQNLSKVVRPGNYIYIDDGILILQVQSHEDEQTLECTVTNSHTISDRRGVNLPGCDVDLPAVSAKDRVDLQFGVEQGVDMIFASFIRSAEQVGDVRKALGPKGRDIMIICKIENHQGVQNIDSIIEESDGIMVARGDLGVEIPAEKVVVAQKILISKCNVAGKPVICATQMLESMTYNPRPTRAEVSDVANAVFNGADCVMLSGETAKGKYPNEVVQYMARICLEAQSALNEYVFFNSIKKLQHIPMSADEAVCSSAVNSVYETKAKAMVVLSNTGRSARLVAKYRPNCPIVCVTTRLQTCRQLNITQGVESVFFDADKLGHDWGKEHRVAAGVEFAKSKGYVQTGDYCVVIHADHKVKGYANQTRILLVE
Method in brief: (§1)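 The enzyme is a highly purified E451W mutant of LmPYK used at 0.2 nM. It converts 0.5 mM PEP and 0.1 mM ADP over 1 h at room temperature; product ATP is quantified by luciferase luminescence relative to DMSO controls.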

[6] = target: Pyruvate kinase PKM (Homo sapiens) (UniProt P14618); experiment: qHTS Assay for Activators of Human Muscle Pyruvate Kinase (AID 954; active = well fitted curve in the direction sought with a large enough effect, not every such curve was filed as active;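 note: 0% = uninhibited enzyme and -100% = no enzyme or full thiadiazolimine inhibition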)
Pyruvate kinase PKM (Homo sapiens), sequence (P14618 whole entry, looked up): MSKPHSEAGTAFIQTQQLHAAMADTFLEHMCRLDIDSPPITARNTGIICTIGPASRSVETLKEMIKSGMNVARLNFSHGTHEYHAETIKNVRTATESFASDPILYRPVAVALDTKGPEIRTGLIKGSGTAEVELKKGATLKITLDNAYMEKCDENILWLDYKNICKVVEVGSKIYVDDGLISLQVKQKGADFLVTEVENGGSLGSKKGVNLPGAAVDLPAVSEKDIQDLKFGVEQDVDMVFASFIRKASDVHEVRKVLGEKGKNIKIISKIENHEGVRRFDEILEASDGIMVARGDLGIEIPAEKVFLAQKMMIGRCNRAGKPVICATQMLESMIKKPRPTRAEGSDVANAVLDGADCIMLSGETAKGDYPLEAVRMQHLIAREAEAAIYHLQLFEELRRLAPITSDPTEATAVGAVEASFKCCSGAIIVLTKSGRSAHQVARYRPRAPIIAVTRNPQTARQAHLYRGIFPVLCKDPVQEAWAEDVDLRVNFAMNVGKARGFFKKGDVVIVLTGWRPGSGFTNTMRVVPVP
Method in brief: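 Screening used highly purified human pyruvate kinase M2 under submaximal activity, with PEP at its Km and ADP below Km. After an hour at room temperature, ATP was read by luciferase luminescence.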

[7] = qHTS Assay for Identification of Small Molecule Agonists for Hypoxia Response Element Signaling Pathway (AID 914; active = well fitted activation curve with a large enough effect in the signal ratio, with a control signal flat, not every such curve was filed as active; the % refers to the signal ratio; note: % of control where 0% means no effect); details: ME-180 (cervical carcinoma) HRE-bla reporter, beta-lactamase ratio, CoCl2, 17 h; activation: hits give high values
Method in brief: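 Cells were plated overnight, pin-dosed with compound in a titration series, co-stimulated with EC50 CoCl2 and incubated 17 hours at 37 degrees Celsius. CCF4 substrate was then loaded, and AC50 values came from the 460nm/530nm ratio.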

[8] = qHTS Assay for Identification of Small Molecule Antagonists for Thrombopoietin (TPO) Signaling Pathway (AID 918); details: TPO-dependent cell signaling reporter, antagonist mode; note: potency is the fitted concentration of half-maximal effect; nearly all actives have a fitted effect of over 60% in size
Method in brief: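 Luminescence read-out: GPIIb-promoter luciferase in Ba/F3 cells carrying human TPO receptor. Compounds added with 26 pM TPO (EC50), 24 hrs, 37 C, 5% CO2; cells deprived of IL-3 overnight beforehand. Inhibition of signal scored.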

[9] = target: Cytochrome P450 2C19 (Homo sapiens) (UniProt P33261); experiment: qHTS Assay for Inhibitors and Substrates of Cytochrome P450 2C19 (AID 899); note: % is set by controls: 0 for no effect and ±100 for the full control effect; nearly all actives have a fitted effect of over 60% in size
Cytochrome P450 2C19 (Homo sapiens), sequence (P33261 whole entry, looked up): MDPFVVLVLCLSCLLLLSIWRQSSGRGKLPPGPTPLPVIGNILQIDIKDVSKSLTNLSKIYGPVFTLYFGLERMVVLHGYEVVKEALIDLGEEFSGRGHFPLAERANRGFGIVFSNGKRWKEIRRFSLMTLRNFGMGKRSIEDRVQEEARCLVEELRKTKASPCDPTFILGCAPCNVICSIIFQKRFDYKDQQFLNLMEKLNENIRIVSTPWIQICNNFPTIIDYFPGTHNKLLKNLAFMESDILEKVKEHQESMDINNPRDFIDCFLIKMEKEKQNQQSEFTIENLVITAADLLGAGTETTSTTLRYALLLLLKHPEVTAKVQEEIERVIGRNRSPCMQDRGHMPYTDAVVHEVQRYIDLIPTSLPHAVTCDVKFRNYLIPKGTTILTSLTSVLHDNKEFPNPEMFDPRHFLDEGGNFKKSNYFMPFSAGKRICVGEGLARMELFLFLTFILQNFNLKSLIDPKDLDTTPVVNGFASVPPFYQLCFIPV
Method in brief: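 Human CYP2C19 (5nM) with Luciferin-H EGE at 10uM (its KM) in 50mM KPO4 was preincubated with compound for 10 min at 37C. NADPH regeneration started a 60 min 37C reaction. Luciferin was read by luminescence, normalized to 57uM ketoconazole.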

[10] = Confirmation and Secondary Assay for Modulators of Hemoglobin Beta Chain Splicing at IVS2 654 locus (AID 910);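 note: per-well total GFP intensity by laser scanning cytometry after 2-day treatment; % of control where 0% means no effect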
Method in brief: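 HeLa cells stably carrying EGFP interrupted by mutant beta-globin IVS2-654 intron (CMV-driven) were treated with compound for 2 days at 37C; corrected splicing was scored as total peak GFP intensity per well (488 nm excitation, 500-520 nm emission).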

[11] = Confirmation and Secondary Assay for Modulators of Hemoglobin Beta Chain Splicing at IVS2 705 locus (AID 930);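 note: HeLa cells stably expressing the EGFP-705 splicing reporter; GFP fluorescence per well restored by corrected splicing of the IVS2-705 intron in EGFP; series mostly up to about 46 µM; % of control where 0% means no effect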
Method in brief: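 Splice-correction reporter: EGFP cDNA split by beta-globin intron 2 bearing the 705 mutation, stably in HeLa. Compound incubation 2 days, 37C; fluorescent objects 5-250 µm summed per well.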

[12] = target: Pyruvate kinase PKM (Homo sapiens) (UniProt P14618); experiment: qHTS Assay for Inhibitors of Human Muscle Pyruvate Kinase (AID 958)
Method in brief: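 Luminescence from a luciferase ATP-detection/stop reagent reported PKM2 activity. Reactions contained 0.1 nM purified human enzyme, 0.5 mM PEP, 0.1 mM ADP and 7 mM MgCl2 at pH 7.2, run 1 h at RT.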

[13] = target: Pyruvate kinase (Leishmania mexicana) (UniProt Q27686); experiment: qHTS Validation Assay for Activators of Leishmania Mexicana Pyruvate Kinase (AID 959)
Method in brief: as §1

CNCCNS(=O)(=O)c1cccc2cnccc12
active: Potency [1] 10 µM
inactive: Potency [2] | Potency [3] | Potency [4] | Potency [5] | outcome [6]

CCN1C(=O)C=CC1=O
active: Potency [8] 1.58 µM
inactive: Potency [1] | activation [7] 23.4% | Potency [3] | Potency [4] | Potency [5] | outcome [6]

O=c1onc2cnc3ccccc3n12
active: Potency [1] 5.62 µM
inactive: Potency [9] | Potency [2] | Potency [4] | Potency [5] | outcome [6]

NCCS(=O)O
inactive: Potency [1] | Potency [9] | Potency [2] | Potency [3] | Potency [4] | Potency [5] | outcome [6]

CCCn1c(=O)c2[nH]c(C3CCCC3)nc2n(CCC)c1=O
inactive: Potency [1] | Potency [9] | Potency [10] | Potency [2] | outcome [11] | Potency [4] | Potency [5] | outcome [6]

O=C(O)C1=CCCN(CCON=C(c2ccccc2)c2ccccc2)C1
inactive: Potency [1] | Potency [2] | Potency [4] | Potency [5] | outcome [6]

COc1ccccc1N1CCN(CCCNc2c(C)c(=O)n(C)c(=O)n2C)CC1
inactive: Potency [1] | Potency [2] | Potency [5] | outcome [6]

NS(=O)(=O)c1cccc2c1c([N+](=O)[O-])cc1nc(O)c(O)nc12
inactive: Potency [1] | Potency [2] | Potency [3] | Potency [4] | Potency [5] | Potency [12]

N#CC(C#N)=C(N)/C(C#N)=C/c1ccc(O)cc1
inactive: Potency [1] | Potency [2] | Potency [3] | Potency [4] | Potency [5] | outcome [6]

C[C@](Cc1ccc(O)c(O)c1)(NN)C(=O)O
inactive: Potency [9]

Clc1nccc2c1ccc1ccccc12
inactive: Potency [1] | Potency [2] | Potency [5] | outcome [6]

CCCCCCCCCCCCCCSCC(=O)O
inactive: Potency [1] | Potency [2] | Potency [4] | Potency [5] | outcome [6]

COc1cc2c(CCNC(C)=O)c[nH]c2cc1O
inactive: Potency [1] | Potency [2] | Potency [3] | Potency [4] | Potency [5] | outcome [6]

O=C1NC(=O)c2cc(Nc3ccccc3)c(Nc3ccccc3)cc21
active: Potency [1] 10 µM
inactive: Potency [4] | Potency [5] | outcome [6]

Cc1nc(N=Nc2ccc(S(=O)(=O)O)cc2S(=O)(=O)O)c(COP(=O)(O)O)c(C=O)c1O
inactive: Potency [1] | Potency [3] | Potency [4] | Potency [5] | outcome [6]
active: Potency [13] 3.98 µM

Cc1nc(N=Nc2cc(S(=O)(=O)O)c3cc([N+](=O)[O-])cc(S(=O)(=O)O)c3c2)c(COP(=O)(O)O)c(C=O)c1O
inactive: Potency [1] | Potency [4] | Potency [5] | outcome [6]

CCCC(=O)NCCc1c2n(c3ccc(OC)cc13)CCCc1ccccc1-2
inactive: Potency [1] | Potency [4] | Potency [5] | outcome [6]

CCN(c1nc(N)c(C(=O)N=C(N)N)nc1Cl)C(C)C
inactive: Potency [1] | Potency [4] | Potency [5] | outcome [6]

C[N+](C)(C)CC=O
inactive: Potency [1] | Potency [2] | Potency [4] | Potency [5] | outcome [6]

N#Cc1cc2nc(O)c(O)nc2cc1[N+](=O)[O-]
inactive: Potency [1] | Potency [2] | Potency [3] | Potency [4] | Potency [5] | outcome [6]
active: Potency [13] 25.1 µM

CCN(CC)CCOC(=O)c1cc(Cl)c(N)cc1OC
inactive: Potency [1] | Potency [2] | Potency [4] | Potency [5] | outcome [6]

O=C(O)c1cc(=O)cc(C(=O)O)[nH]1
active: Potency [1] 3.55 µM
inactive: Potency [2] | Potency [4] | Potency [5] | outcome [6]

CC[N+](CC)(CC)CC(=O)Nc1c(C)cccc1C
inactive: Potency [1] | Potency [2] | Potency [5] | outcome [6]

O=C(O)C1CCNCC1
inactive: Potency [1] | Potency [2] | Potency [4] | Potency [5] | outcome [6]

CCC(=O)N1CCN(C(=O)c2ccccc2)CC1
inactive: Potency [1] | Potency [2] | Potency [3] | Potency [5] | outcome [6]

COc1cc(N)c(Cl)cc1C(=O)OCCN1CCCCC1
inactive: Potency [1] | Potency [2] | Potency [5] | outcome [6]

C#CCn1c(=O)c2c(ncn2C)n(C)c1=O
inactive: Potency [1] | Potency [2] | Potency [3] | Potency [4] | Potency [5] | outcome [6]

Nc1ccc(-c2nc3ccc(-c4nc5ccc(N)cc5[nH]4)cc3[nH]2)cc1
active: Potency [1] 1.12 µM
inactive: Potency [2] | Potency [4] | outcome [6] | Potency [13]

c1ccc2nc(C3=NCCN3)ccc2c1
inactive: Potency [1] | Potency [2] | Potency [5] | outcome [6]

COc1ccc(-c2ccc(N)[n+](CCCC(=O)O)n2)cc1
inactive: Potency [1] | Potency [2] | Potency [3] | Potency [4] | Potency [5] | outcome [6]

O=C1Nc2ccc(I)cc2/C1=C/c1cc(Br)c(O)c(Br)c1
active: Potency [1] 8.91 µM
inactive: Potency [2] | Potency [3] | Potency [5] | outcome [6]

NC(=Nc1ccccc1)NC(=O)c1nc(Cl)c(N)nc1N
active: Potency [1] 7.94 µM | Potency [2] 2.51 µM
inactive: Potency [5] | outcome [6]

C=CCn1c(=O)c2c(nc(-c3ccc(S(=O)(=O)O)cc3)n2C)n(C)c1=O
inactive: Potency [1] | Potency [2] | Potency [3] | Potency [5] | outcome [6]

COc1ccc(CCN(C)CCc2ccc(OC)c(OC)c2)cc1OC
inactive: Potency [1] | Potency [2] | Potency [5] | outcome [6]

O=C(c1ccc2c(c1)OCCO2)N1CCCCC1
inactive: Potency [9]

C=CC[C@H](N)C(=O)O
inactive: Potency [1] | Potency [3] | Potency [4] | Potency [5] | outcome [6]

NOCC(=O)O
inactive: Potency [1] | Potency [3] | Potency [5] | outcome [6]
